# Measurements reported in PubChem BioAssay (Tox21).
# Values joined by “and” are separate entries in the source; they are usually repeats but may differ in a detail not shown here. Equal values may be shown once. Records with an inconclusive call do not appear. A call without a number means that no potency is given here. Active and inactive are the calls of the source. Unless noted, the call rests on the fitted dose curve; in most records, active means well fitted curve in the direction sought with a large enough effect in the repeat runs; inconclusive means weak or mixed curves; inactive means no such curve, though single readings can be large; an effect the other way counts as inactive or inconclusive.
# Key:
# [1] = qHTS assay for identifying genotoxic compounds that show differential cytotoxicity against isogenic chicken DT40 cell lines with known DNA damage response pathways - wild type cell line (AID 743012); further: nearly all actives have a fitted effect of over 60% in size; further: potency means the concentration at half of the fitted maximal effect
# In short: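 Endpoint: CellTiter-Glo luminescence, 30 min RT. Cells: wild type DT40, 300/well. Exposure: compounds in DMSO, 40 h, 37 C/5% CO2, after ~0.5 h pre-incubation.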
# [2] = qHTS assay for identifying genotoxic compounds that show differential cytotoxicity against isogenic chicken DT40 cell lines with known DNA damage response pathways - Rev3 mutant cell line (AID 743014); further: nearly all actives have a fitted effect of over 55% in size; further: potency means the concentration at half of the fitted maximal effect
# [3] = qHTS assay for identifying genotoxic compounds that show differential cytotoxicity against isogenic chicken DT40 cell lines with known DNA damage response pathways - Rad54/Ku70 mutant cell line (AID 743015); further: nearly all actives have a fitted effect of over 60% in size; further: potency means the concentration at half of the fitted maximal effect
# [4] = qHTS assay to identify small molecule antagonists of the androgen receptor (AR) signaling pathway - cell viability counter screen (AID 743033; further: nearly all actives have a fitted effect of over 45% in size; further: potency means the concentration at half of the fitted maximal effect)
# [5] = molecular target: Androgen receptor (Homo sapiens) (UniProt P10275); assay: qHTS assay to identify small molecule antagonists of the androgen receptor (AR) signaling pathway (AID 743035; active means well fitted inhibition curve with a large enough effect in the signal ratio in the repeat runs, not every such curve was filed as active; the % refers to the signal ratio; further: potency means the concentration at half of the fitted maximal effect)
# Sequence of Androgen receptor (Homo sapiens) (P10275 whole entry, looked up): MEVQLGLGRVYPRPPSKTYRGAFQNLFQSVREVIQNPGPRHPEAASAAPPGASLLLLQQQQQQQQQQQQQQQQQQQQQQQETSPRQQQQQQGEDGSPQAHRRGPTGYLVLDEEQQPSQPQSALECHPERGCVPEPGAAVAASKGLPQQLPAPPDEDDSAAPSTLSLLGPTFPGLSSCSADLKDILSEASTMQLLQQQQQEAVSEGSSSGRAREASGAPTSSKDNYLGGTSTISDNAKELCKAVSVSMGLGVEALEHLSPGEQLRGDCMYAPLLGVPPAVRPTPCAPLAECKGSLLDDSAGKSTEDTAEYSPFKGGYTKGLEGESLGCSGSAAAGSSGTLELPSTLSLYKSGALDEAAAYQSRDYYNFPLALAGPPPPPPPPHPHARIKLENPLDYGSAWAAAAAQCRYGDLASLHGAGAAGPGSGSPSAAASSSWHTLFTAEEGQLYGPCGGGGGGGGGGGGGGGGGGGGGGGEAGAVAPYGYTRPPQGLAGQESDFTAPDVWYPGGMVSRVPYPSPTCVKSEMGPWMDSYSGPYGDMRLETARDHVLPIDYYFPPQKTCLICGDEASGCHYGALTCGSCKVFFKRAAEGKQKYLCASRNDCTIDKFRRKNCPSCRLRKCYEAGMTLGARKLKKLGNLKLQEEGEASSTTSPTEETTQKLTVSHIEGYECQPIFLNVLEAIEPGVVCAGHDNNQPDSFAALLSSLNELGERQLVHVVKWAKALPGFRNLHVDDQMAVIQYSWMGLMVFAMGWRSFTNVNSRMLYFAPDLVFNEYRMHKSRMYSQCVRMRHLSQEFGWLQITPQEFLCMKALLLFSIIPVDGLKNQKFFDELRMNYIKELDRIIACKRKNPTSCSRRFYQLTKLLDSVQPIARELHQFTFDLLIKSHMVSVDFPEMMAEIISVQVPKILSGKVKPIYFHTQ
# In short: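 R1881 agonist challenge of a HEK293 UAS-beta-lactamase AR reporter line in the presence of compound (16 h, 37C); signal taken as FRET fluorescence after 2 h with LiveBLAzer B/G substrate at room temperature.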
# [6] = molecular target: Androgen receptor (Homo sapiens) (UniProt P10275); assay: qHTS assay to identify small molecule agonists of the androgen receptor (AR) signaling pathway using the MDA cell line (AID 743040; further: nearly all actives have a fitted effect of over 20% in size)
# In short: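 Stable MMTV-luciferase reporter in MDA-kb2 cells; note the promoter carries GR as well as AR response elements. 16 h compound treatment, 37C, 0% CO2; ONE-Glo luminescence endpoint.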
# [7] = qHTS assay to identify small molecule antagonists of the androgen receptor (AR) signaling pathway using the MDA cell line - cell viability counter screen (AID 743041; further: nearly all actives have a fitted effect of over 45% in size; further: potency means the concentration at half of the fitted maximal effect)
# In short: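 Using the breast carcinoma line MDA-kb2 AR-luc, test chemicals were co-incubated with R1881 for 16 h; CellTiter-Fluor reagent, added at 15.5 h, provided a fluorescence measure of live cells.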
# [8] = molecular target: Androgen receptor (Homo sapiens) (UniProt P10275); assay: qHTS assay to identify small molecule antagonists of the androgen receptor (AR) signaling pathway using the MDA cell line (AID 743042; further: nearly all actives have a fitted effect of over 55% in size)
# In short: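 Antagonist mode: compounds plus R1881 agonist added to MDA-kb2 AR-luc cells, incubated 16 h at 37C. Luciferase reporter luminescence quantified, with multiplexed CellTiter-Fluor readout for cell viability.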
# [9] = qHTS assay to identify small molecule antagonists of the thyroid receptor (TR) signaling pathway - cell viability counter screen (AID 743064); further: nearly all actives have a fitted effect of over 50% in size; further: potency means the concentration at half of the fitted maximal effect
# In short: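 GH3.TRE-Luc cells, 4 h pre-plating; cpd + T3 1 nM final; 37 °C 23.5 h; CellTiter-Fluor 30 min; fluorescence read.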
# [10] = test system: thyroid hormone receptor (rat, GH3 cells); assay: qHTS assay to identify small molecule agonists of the thyroid receptor (TR) signaling pathway (AID 743066; calls by dose curve)
# [11] = molecular target: Estrogen receptor (Homo sapiens) (UniProt P03372); assay: qHTS assay to identify small molecule antagonists of the estrogen receptor alpha (ER-alpha) signaling pathway (AID 743069; active means well fitted curve in the direction sought with a large enough effect in the signal ratio in the repeat runs, not every such curve was filed as active; the % refers to the signal ratio)
# Sequence of Estrogen receptor (Homo sapiens) (P03372 whole entry, looked up): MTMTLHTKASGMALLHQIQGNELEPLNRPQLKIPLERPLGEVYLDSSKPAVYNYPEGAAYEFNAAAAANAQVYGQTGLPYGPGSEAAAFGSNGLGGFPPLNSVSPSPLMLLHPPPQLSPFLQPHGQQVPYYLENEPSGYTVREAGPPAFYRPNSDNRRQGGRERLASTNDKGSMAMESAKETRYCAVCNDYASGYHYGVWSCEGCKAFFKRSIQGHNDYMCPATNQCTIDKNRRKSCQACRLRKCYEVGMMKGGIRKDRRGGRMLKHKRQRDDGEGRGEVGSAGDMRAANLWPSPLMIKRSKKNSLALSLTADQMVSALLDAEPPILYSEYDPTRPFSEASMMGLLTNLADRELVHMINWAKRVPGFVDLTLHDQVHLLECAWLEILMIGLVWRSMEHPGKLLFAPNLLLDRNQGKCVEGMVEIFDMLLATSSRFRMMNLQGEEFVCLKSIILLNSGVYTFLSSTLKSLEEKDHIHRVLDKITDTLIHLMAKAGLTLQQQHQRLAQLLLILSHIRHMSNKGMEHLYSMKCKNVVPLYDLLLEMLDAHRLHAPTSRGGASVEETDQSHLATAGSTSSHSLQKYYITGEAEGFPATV
# In short: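 Fluorescence intensity from a beta-lactamase FRET substrate served as the read-out. Cells: HEK293 with stably integrated ER-alpha-UAS-bla reporter. Agonist 17beta-estradiol was co-added with compounds; incubation 18 hr at 37C, substrate 2 hr at room temperature.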
# [12] = qHTS assay to identify small molecule antagonists of the estrogen receptor alpha (ER-alpha) signaling pathway - cell viability counter screen (AID 743074; calls by dose curve; further: nearly all actives have a fitted effect of over 45% in size; further: potency means the concentration at half of the fitted maximal effect)
# [13] = molecular target: Estrogen receptor (Homo sapiens) (UniProt P03372); assay: qHTS assay to identify small molecule agonists of the estrogen receptor alpha (ER-alpha) signaling pathway (AID 743075; calls by dose curve)
# [14] = molecular target: Estrogen receptor (Homo sapiens) (UniProt P03372); assay: qHTS assay to identify small molecule agonists of the estrogen receptor alpha (ER-alpha) signaling pathway using the BG1 cell line (AID 743079); further: nearly all actives have a fitted effect of over 20% in size; further: potency means the concentration at half of the fitted maximal effect
# [15] = qHTS assay to identify small molecule antagonists of the estrogen receptor alpha (ER-alpha) signaling pathway using the BG1 cell line (AID 743080; calls by dose curve; further: nearly all actives have a fitted effect of over 25% in size; further: potency means the concentration at half of the fitted maximal effect)
# In short: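 Antagonist mode: compounds in DMSO were pinned onto BG1-Luc-4E2 cells alongside 17beta-estradiol agonist, incubated 21.5 h, and ERE-driven luciferase measured with ONE-Glo. Cytotoxicity was multiplexed using CellTiter-Fluor fluorescence.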
# [16] = qHTS assay to identify small molecule antagonists of the estrogen receptor alpha (ER-alpha) signaling pathway using the BG1 cell line - cell viability counter screen (AID 743081);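 further: compound given together with 17beta-estradiol as the ER stimulus; series mostly up to about 70 µM; nearly all actives have a fitted effect of over 45% in size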
# Aromatase (Homo sapiens) = Aromatase (Homo sapiens) (UniProt P11511); assay: qHTS assay to identify aromatase inhibitors (AID 743083); further: nearly all actives have a fitted effect of over 55% in size; further: potency means the concentration at half of the fitted maximal effect
# Sequence of Aromatase (Homo sapiens) (P11511 whole entry, looked up): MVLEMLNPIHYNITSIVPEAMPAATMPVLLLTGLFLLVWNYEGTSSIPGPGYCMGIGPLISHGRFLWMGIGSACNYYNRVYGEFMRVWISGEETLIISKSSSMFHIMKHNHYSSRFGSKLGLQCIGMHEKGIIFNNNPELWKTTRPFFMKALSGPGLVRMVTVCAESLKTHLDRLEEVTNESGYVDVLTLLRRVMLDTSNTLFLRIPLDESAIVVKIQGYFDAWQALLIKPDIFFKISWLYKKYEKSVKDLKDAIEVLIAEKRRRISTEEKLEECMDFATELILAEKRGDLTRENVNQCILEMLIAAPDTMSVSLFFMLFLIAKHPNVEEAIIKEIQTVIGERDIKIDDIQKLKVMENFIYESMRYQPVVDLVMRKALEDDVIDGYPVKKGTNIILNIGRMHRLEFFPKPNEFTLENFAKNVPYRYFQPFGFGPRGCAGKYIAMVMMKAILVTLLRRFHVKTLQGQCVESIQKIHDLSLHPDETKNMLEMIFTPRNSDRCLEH
# [17] = qHTS assay to identify small molecule antagonists of the glucocorticoid receptor (GR) signaling pathway - cell viability counter screen (AID 720693); further: nearly all actives have a fitted effect of over 55% in size
# [18] = molecular target: Androgen receptor (Homo sapiens) (UniProt P10275); assay: qHTS assay to identify small molecule agonists of the androgen receptor (AR) signaling pathway (AID 743036; active means well fitted activation curve with a large enough effect in the signal ratio in the repeat runs, with a control signal flat, not every such curve was filed as active; the % refers to the signal ratio)
# In short: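 AR-bla HEK293 cells, 2,000/well; 4 h preincubation 37C/5% CO2; compound (DMSO) 16 h at 37C; LiveBLAzer B/G FRET substrate 2 h RT; fluorescence intensity read-out.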
# [19] = qHTS assay to identify small molecule antagonists of the thyroid receptor (TR) signaling pathway (AID 743065); further: nearly all actives have a fitted effect of over 55% in size; further: potency means the concentration at half of the fitted maximal effect
# In short: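 Antagonism measured as loss of luciferase signal in GH3 cells stably carrying a TRE-luciferase reporter, co-treated with compound and T3 (1 nM final) for 23.5 h at 37 C. Viability was read in the same well by CellTiter-Fluor.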
Compound,Potency [1],Potency [2],Potency [3],Potency [4],Potency [5],Potency [6],Potency [7],Potency [8],Potency [9],Potency [10],Potency [11],Potency [12],Potency [13],Potency [14],Potency [15],Potency [16],Potency (Aromatase (Homo sapiens)),Potency [17],Potency [18],Potency [19]
CO/N=C(\C(=O)N[C@@H]1C(=O)N2C(C(=O)O)=C(C[N+]3(C)CCCC3)CS[C@H]12)c1csc(N)n1,inactive,inactive,inactive,inactive,inactive,inactive,inactive,inactive,inactive,inactive,inactive,inactive,inactive,inactive,inactive,inactive,inactive,,,
N=C(N)c1ccc(/C=C/c2ccc(C(=N)N)cc2O)cc1,,,,inactive,,,inactive,,,inactive,inactive,inactive,inactive,inactive,inactive,inactive,inactive,inactive,,
CCCn1c(=O)[nH]c(=O)c2[nH]cnc21,inactive,inactive,inactive,inactive,,,inactive,,,,,inactive,,,,inactive,,,,
C[C@@H]1C(=O)NC2=Nc3cccc(Cl)c3CN21,inactive,inactive,inactive,inactive,inactive,inactive,inactive,inactive,inactive,inactive,,inactive,,,,inactive,inactive,,inactive,inactive
O=C(O)c1cc2cc(Cc3cccnc3)ccc2o1,inactive,inactive,inactive,inactive,,,inactive,,,inactive,inactive,inactive,,18.8 µM (active),inactive,inactive,inactive,,,inactive
CCCCCCCC[N+](C)(C)CCCCCCCC,668 nM (active) and 531 nM (active),1.19 µM (active) and 1.06 µM (active),1.33 µM (active) and 944 nM (active),16.9 µM (active) and 12 µM (active),,,21.1 µM (active),,21.1 µM (active),,,,inactive,,29.8 µM (active),inactive,29.8 µM (active) and 26.6 µM (active),,,11.9 µM (active) and 13.3 µM (active)
N[C@H](C(=O)O)[C@@H]1CC(Cl)=NO1,2.66 µM (active),2.66 µM (active),2.98 µM (active),,,,inactive,,5.96 µM (active),inactive,,inactive,inactive,inactive,inactive,inactive,,,,2.98 µM (active)
C[C@H](NCCc1ccc(O)cc1)[C@H](O)c1ccc(O)cc1,inactive,inactive,inactive,inactive,,,inactive,,inactive,inactive,inactive,inactive,inactive,inactive,inactive,inactive,inactive,,,inactive
C[C@H]1O[C@@H](O[C@H]2CC[C@@]3(C)[C@H](CC[C@@H]4[C@@H]3C[C@@H](O)[C@]3(C)[C@@H](C5=CC(=O)OC5)CC[C@]43O)C2)C[C@H](O)[C@@H]1O[C@H]1C[C@H](O)[C@H](O[C@H]2C[C@H](O)[C@H](O[C@@H]3O[C@H](CO)[C@@H](O)[C@H](O)[C@H]3O)[C@@H](C)O2)[C@@H](C)O1,1.33 µM (active),1.33 µM (active),1.5 µM (active),268 nM (active),1.2 µM (active),,inactive,,inactive,inactive,,0.268 µM (active),inactive,,,inactive,inactive,,,inactive
O=C(Nc1ccccc1)c1cc(Cl)ccc1O,13.7 µM (active),9.69 µM (active),9.69 µM (active),11000 nM (active),,,,,10.9 µM (active),inactive,,,,,,,27.3 µM (active),,,5.45 µM (active)
Cc1ncc(C[n+]2csc(CCOP(=O)(O)O)c2C)c(N)n1,inactive,inactive,inactive,inactive,,,inactive,,inactive,,,inactive,,,,inactive,inactive,,,
CSCCC(N)C(=O)O (stereo not given),inactive,inactive,inactive,,,,inactive,,inactive,inactive,inactive,inactive,inactive,inactive,inactive,inactive,inactive,,,inactive
